{"source": "PubChem BioAssay AID1347416", "about": "(National Center for Advancing Translational Sciences (NCATS), 2020)", "note": "Out of some 4,100 compounds screened, about 1,600 (39%) were called active. Inconclusive results (about 25%) are left out. The call rests on the fitted dose curve; in most records, active means well fitted inhibition curve with a large enough effect; inconclusive means small, poorly fitted or top-dose-only effect; inactive means no such curve, though single readings can be large or run the other way. The list shows a part of the results. On the % scale 0 is the no-effect control and ±100 the full control effect; potency means the concentration at half of the fitted maximal effect."}
{"assay": "qHTS Validation assay for Inhibitors of Plasmodium falciparum Dd2 growth in vitro; further: nearly all actives have a fitted effect of over 70% in size", "settings": "P. falciparum Dd2 in RBCs, SYBR Green growth, 72 h; series mostly up to 28.7 µM; activity change, negative = inhibition: at the top concentration", "outline": "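P. falciparum Dd2-infected red blood cells (2.5% hematocrit, 0.3% parasitemia) grown 72 h at 37 °C under 5% O2 with compounds in a titration, 29 uM to 0.5 nM final. Growth read as SYBR Green-1 fluorescence after ~16 h lysis; artesunate 300 nM as positive control.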"}
{"molecule": "Cc1nccn1CC(=O)N1C[C@@H](COCC2CC2)[C@H](c2ccncc2)C1", "activity change, negative = inhibition": "34.9% (inactive)"}
{"molecule": "CC(C)CN1CCN(C(=O)CCC[C@@H]2[C@H]3CCCN4CCC[C@@H](CN2Cc2cccnc2)[C@@H]34)CC1", "activity change, negative = inhibition": "-17% (inactive)"}
{"molecule": "CCc1ccc2oc(-c3ccc(NC(=O)c4cc5ccccc5o4)cc3)nc2c1", "activity change, negative = inhibition": "-19.7% (inactive)"}
{"molecule": "Cc1ccc2c(c1)c(C(=O)N1CCC3(CCNC(=O)CC3)CC1)nn2C", "activity change, negative = inhibition": "46.6% (inactive)"}
{"molecule": "Cc1cccc(C(=O)NCCc2ncc(C)n2C2CC2)c1", "activity change, negative = inhibition": "-5.93% (inactive)"}
{"molecule": "CN(C)CC1(O)CCC2(CCN(C(=O)c3nccc4ccccc34)CC2)CC1", "activity change, negative = inhibition": "6.94% (inactive)"}
{"molecule": "Cc1nc(C)c(C(=O)N2CC(Oc3ccc(-c4noc(-c5ccccc5)n4)cc3)C2)s1", "activity change, negative = inhibition": "-25.7% (inactive)"}
{"molecule": "O=C(COc1ccccc1)N[C@H]1CO[C@H]2[C@@H]1OC[C@@H]2n1nnnc1Oc1ccc2c(c1)OCO2", "activity change, negative = inhibition": "28.9% (inactive)"}
{"molecule": "CC(=O)N1CCN(C(=O)C[C@@H]2CCNC[C@@H]2Cc2cc(CSc3ccccc3)on2)CC1", "activity change, negative = inhibition": "-1% (inactive)"}
{"molecule": "C/C(=N\\Nc1ncnc2sc(C)c(C)c12)c1ccccn1", "Potency": "1.33 µM (active)"}
{"molecule": "COC1CN(c2ccc(C)cc2)C12CCN(C(=O)CCc1nc3ccccc3s1)CC2", "note": "(configuration not stated)", "Potency": "10.6 µM (active)"}
{"molecule": "CC(C)(C)CN[C@H]1C[C@@H](Cc2cc(CN3CCOCC3)on2)C1(C)C", "activity change, negative = inhibition": "3.76% [at 43.1 µM] (inactive)"}
{"molecule": "O=C1Nc2ccc(-c3cccc(C(F)(F)F)c3)cc2C(=O)N2CCN(C(=O)c3ccccc3)C[C@H]12", "activity change, negative = inhibition": "-28.5% (inactive)"}
{"molecule": "Cc1ccc(NC2=C(c3ccc(C(F)(F)F)cc3)C(=O)c3ccccc32)cc1C", "Potency": "2.11 µM (active)"}
{"molecule": "N#Cc1ccc(CN2CCc3n[nH]c(=O)n3CC2)cc1", "activity change, negative = inhibition": "18% (inactive)"}
{"molecule": "CC(C)Oc1ccc(CCc2n[nH]c(=S)n2Cc2ccccc2)cc1", "Potency": "5.31 µM (active)"}
{"molecule": "CCc1ccc(CNC(=O)c2ccc(-c3nc(CSc4ccc(C)cc4)c(C)o3)cc2)cc1", "activity change, negative = inhibition": "30.9% (inactive)"}
{"molecule": "CCCN(CC1CC1)C(=O)[C@@H]1COCC(=O)N1Cc1ccccc1", "activity change, negative = inhibition": "-21.1% (inactive)"}
{"molecule": "CC(C)C[C@@H]1N[C@H](C(=O)NC(C)C)Cc2cn(Cc3ccncc3)c3cccc1c23", "Potency": "17.2 µM (active)"}
{"molecule": "CCCOc1ccc(CCc2n[nH]c(=S)n2Cc2ccccc2)cc1", "Potency": "5.31 µM (active)"}
{"molecule": "CCOC(=O)C1CCCN(C(=O)c2ccc3c(c2)N(Cc2ccccc2)C(=O)c2ccccc2S3(=O)=O)C1", "note": "(configuration not stated)", "Potency": "6.68 µM (active)"}
{"molecule": "Cc1cc(Oc2c(C(F)(F)F)oc3c(CN4CCC(C)CC4)c(O)ccc3c2=O)cc(C)c1Cl", "Potency": "0.75 µM (active)"}
{"molecule": "O=C(c1ccccc1F)N1CCC(Oc2ncccc2C(=O)N2CCCCC2)C1", "note": "(configuration not stated)", "activity change, negative = inhibition": "14.2% (inactive)"}
{"molecule": "O=C(NCc1nnc2ccc(-c3ccccc3)nn12)c1cc(Cl)ccc1F", "activity change, negative = inhibition": "-3.02% (inactive)"}
{"molecule": "COc1ccccc1C(=O)NCCn1ccn2nc(-c3cc(C)ccc3C)cc2c1=O", "activity change, negative = inhibition": "-2.98% (inactive)"}
{"molecule": "COc1cccc(N2CCN(c3nc(C(=O)NCc4cccc(C)c4)cs3)CC2)c1", "activity change, negative = inhibition": "16.3% (inactive)"}
{"molecule": "C=C[C@]1(C)C[C@@H](OC(=O)CSC(C)(C)CNC(=O)[C@H](N)C(C)C)[C@]2(C)[C@H](C)CC[C@]3(CCC(=O)[C@H]32)[C@@H](C)[C@@H]1O", "Potency": "8.41 µM (active)"}
{"molecule": "COc1cc(NC(=O)CSc2nc(-c3ccccc3)no2)cc(OC)c1", "Potency": "2.37 µM (active)"}
{"molecule": "c1ccc(Nc2cc3c(cn2)CN(Cc2ccc4[nH]ccc4c2)CCN3)cc1", "Potency": "1.37 µM (active)"}
{"molecule": "CC(C)(C)c1cnc([C@@H]2COCCN2Cc2ccccc2O)[nH]1", "Potency": "13.7 µM (active)"}
{"molecule": "CCOC(=O)c1cc(-c2ccc(OC)cc2)n(CCC(=O)Nc2cccc(C(C)=O)c2)c1C", "Potency": "0.211 µM (active)"}
{"molecule": "CCOc1ccc(-c2cc3c(=O)n(CCNC(=O)c4cccc(C#N)c4)ccn3n2)cc1", "activity change, negative = inhibition": "-6.7% (inactive)"}
{"molecule": "Cc1cc(C)cc(NC(=O)NCc2c(-n3cccc3)sc3c2CCCC3)c1", "activity change, negative = inhibition": "36.2% (inactive)"}
{"molecule": "Cc1noc(C)c1-c1nccc2c(=O)cc(N(C)c3ccccc3)oc12", "Potency": "17.2 µM (active)"}
{"molecule": "COc1cccc(-c2ccc3c(n2)CNC(=O)CO3)c1", "activity change, negative = inhibition": "-22.2% [at 57.5 µM] (inactive)"}
{"molecule": "CCc1cccc(-n2c(=O)c3cccnc3n2CC(=O)Nc2ccc(F)c(C)c2)c1", "Potency": "2.66 µM (active)"}
{"molecule": "O=C(N/N=C(\\c1ccccc1)c1cccnc1)c1cccc(F)c1", "Potency": "4.22 µM (active)"}
{"molecule": "S=C(NCc1ccccc1)Nc1ccncc1", "activity change, negative = inhibition": "12.2% (inactive)"}
{"molecule": "C=C(C)COc1ccc(-c2ncnc(C(F)(F)F)c2-c2ccccc2)c(O)c1", "Potency": "2.37 µM (active)"}
{"molecule": "CN(C)c1nc2c(c(=O)[nH]1)CCN(Cc1ccc(F)cc1Cl)CC2", "Potency": "10.6 µM (active)"}
{"molecule": "COc1ccc(-c2cc3c(=O)n(CCNC(=O)c4ccc(OC)c(OC)c4)ccn3n2)cc1", "activity change, negative = inhibition": "-16.9% (inactive)"}
{"molecule": "CCN1CCN(C(=O)c2ccc3c(c2)N(Cc2ccccc2F)C(=O)c2ccccc2S3=O)CC1", "note": "(configuration not stated)", "Potency": "0.842 µM (active)"}
{"molecule": "COc1ccc2c(c1)C=C([C@@H]1C[C@H]3CN(c4ccccc4)C(=O)[C@]34CCCN14)CO2", "Potency": "0.944 µM (active)"}
{"molecule": "COc1ccc2cc1Nc1ccc(cc1)C[C@H](NCc1ccc(C)o1)C(=O)N(C)[C@H](C(=O)NCCC(C)C)C2", "Potency": "5.96 µM (active)"}
{"molecule": "CC(C)n1nc(OC(C)(C)C(=O)NCC2CCOCC2)c2cc(CN3CCOCC3)ccc21", "activity change, negative = inhibition": "5.77% (inactive)"}
{"molecule": "COc1ccc(Nc2cc(O)c3ncccc3c2)cc1", "Potency": "0.75 µM (active)"}
{"molecule": "O=C(O)Cn1c(-c2ccccn2)nc2ccccc21", "activity change, negative = inhibition": "41% (inactive)"}
{"molecule": "Cc1ccc(NC(=O)c2c(C)oc3ccc(O)c(CN4CCCCCC4)c23)cc1", "Potency": "2.11 µM (active)"}
{"molecule": "Cc1nn2c(c1-c1ccccc1[S+](C)(=O)[O-])N(Cc1ccc(C(=O)O)s1)CCC2", "Potency": "7.69 µM (active)"}
{"molecule": "Cc1cc(=O)n(CC(=O)NCc2ccccc2Br)c(N(C)Cc2ccccc2)n1", "activity change, negative = inhibition": "-29.8% (inactive)"}
{"molecule": "COc1ccc(S(=O)(=O)N2CCC(CC(=O)NCc3ccccc3)C2)cc1", "note": "(configuration not stated)", "activity change, negative = inhibition": "3.39% (inactive)"}
{"molecule": "CN(C)CCCNc1cc(N2CCN(C3CCCCC3)CC2)c2noc3c2c1C(=O)c1ccccc1-3", "Potency": "1.33 µM (active)"}
{"molecule": "Cc1nnc2n1CCC(N(C)S(=O)(=O)c1cn(C)cn1)CC2", "note": "(configuration not stated)", "activity change, negative = inhibition": "10.2% (inactive)"}
{"molecule": "Cc1cc(C)cc(C(=O)NC2CCN(c3cc(-c4ccc(F)cc4)[nH]n3)C2)c1", "note": "(configuration not stated)", "activity change, negative = inhibition": "-3.35% (inactive)"}
{"molecule": "COc1cccc(Nc2ccc3c(n2)C(C)(C(=O)NC2CCN(C)CC2)CN(C)C3)c1", "note": "(configuration not stated)", "Potency": "17.2 µM (active)"}
{"molecule": "CC(C(=O)N1CCCN(c2cc(-c3ccc(Cl)cc3)[nH]n2)CC1)c1ccccc1", "note": "(configuration not stated)", "activity change, negative = inhibition": "-15.7% (inactive)"}
{"molecule": "CCOc1cc(CN2CCCC(N3CCN(c4ccc(F)cc4)CC3)C2)ccc1OC", "note": "(configuration not stated)", "activity change, negative = inhibition": "-9.71% (inactive)"}
{"molecule": "Cc1ccc(S(=O)(=O)NC(=O)Nc2ccc(N(C)C)cc2)cc1", "Potency": "1.33 µM (active)"}
{"molecule": "O=C(Nc1ccc(Nc2ccncc2)cc1)c1ccc(Nc2ccnc3ccc([N+](=O)[O-])cc23)cc1[N+](=O)[O-]", "Potency": "1.33 µM (active)"}
{"molecule": "CCOC(=O)N1CCc2c(sc3c2c(=O)n(-c2ccccc2C(F)(F)F)c(=O)n3Cc2ccccc2C)C1", "Potency": "13.3 µM (active)"}
{"molecule": "CCOC(=O)C1CCN(C(=O)c2cc(C(C)(C)C)nn2Cc2ccccc2)CC1", "Potency": "4.73 µM (active)"}
{"molecule": "CCCCC(=O)NC(c1ccccc1OC)c1ccc2cccnc2c1O", "note": "(configuration not stated)", "Potency": "5.31 µM (active)"}
